# Hits are enriched below; roughly 12% of the tested compounds scored in any of these assays.
# HP1b chromo inh – inhibitors of HP1-beta chromodomain binding to methylated histone tails; Potency, µM (highest dose often 114 µM), inactives show top-dose activity change, negative = inhibition, hits mostly inhibitors; AID 540317; AlphaScreen HP1-beta / biotin-H3K9me3 peptide binding; hit rate 0.56% among 390,000; P83916; also: nearly all actives have a fitted effect of over 70% in size
#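 AlphaScreen: HP1-beta (50 nM) preformed 30 min with biotin-H3(1-18)K9me3 peptide (50 nM) in PBS pH 7.4, 0.01% Tween-20. Compound added for 30 min at RT, then streptavidin donor/nickel chelate acceptor beads (10 ug/mL) for 30 min.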
# JMJD2A Tudor – inhibitors of human JMJD2A Tudor domain | O75164 | AlphaScreen JMJD2A-Tudor / H3K4me3 peptide binding | Potency, µM (series often up to 114 µM), for the others: at the top dose activity change, negative = inhibition, actives largely listed as inhibitors | hit rate 4.4% among 390,000 | AID 504339; also: % is scaled to controls: 0 for no effect and ±100 for the full control effect; nearly all actives have a fitted effect of over 50% in size
# Sfp inh – Sfp phosphopantetheinyl transferase inhibition; Q9F4F7; Biochemical Sfp PPTase activity, qHTS; Potency, µM, for inactives: largest response in the series, negative = inhibition, most hits filed as inhibitors; hit rate 3.5% among 310,000; AID 1490;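 also: the enzyme is Sfp with the accession as filed and its product quenches rhodamine fluorescence; 0% = enzyme reaction without inhibitor and -100% = no enzyme wells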
#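 Fluorescence-quenching assay with 15 nM Sfp, 5 uM rhodamine-CoA and 12.5 uM BHQ-2-labelled ybbR peptide in pH 7.6 Hepes/MgCl2 buffer. Enzyme was pre-incubated with compound for 15 min at room temperature. Rate was taken from the 30-min fluorescence change (525/598 nm).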
# G9a inh – inhibitors of human histone lysine methyltransferase G9a; Q96KQ7; hit rate 8.8% among 350,000; AID 504332; Potency, µM (top dose mostly 102 µM), for the others: at the highest dose activity, negative = inhibition, usual class: inhibitors; G9a H3K9 monomethylation, AlphaScreen, 2 h; also: % is scaled to controls: 0 for no effect and ±100 for the full control effect; nearly all actives have a fitted effect of over 75% in size
#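 Chemiluminescent proximity detection of H3K9 monomethylation, read after 10 min bead incubation in the dark. Reaction: 20 nM G9a, 500 nM biotin-H3K9 peptide, 20 uM SAM cofactor, 2 h, room temperature, following 15 min enzyme-compound preincubation.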
# BAZ2B inh – blocks human BAZ2B. Q9UIF8. AlphaScreen BAZ2B-H3K14Ac peptide displacement. Potency, µM (series often up to 114 µM), without a hit: at the highest dose activity change, negative = inhibition, hits mostly inhibitors. hit rate 4.4% among 360,000. AID 504333; also: % is scaled to controls: 0 for no effect and ±100 for the full control effect; nearly all actives have a fitted effect of over 60% in size
#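 Protein-peptide AlphaScreen: BAZ2B 50 nM, b-H3K14Ac 50 nM, 1x PBS pH 7.4 + 0.01% Tween-20. Preincubation 30 min RT; cpd 30 min RT (top 110 uM); beads 20 min RT, light-protected.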
# * hit, by the source's call; ? = inconclusive; nt = no result shown; [ ] = another dose, or the depositor's remark. Calls follow the shape of the dose curve; as a rule, active = well fitted curve in the direction sought with a large enough effect; inconclusive = small, poorly fitted or top-dose-only effect, or another doubt; inactive = no such curve, though single readings can be large; an effect the other way counts as inactive or inconclusive. Potency is read from the fitted curve at half-maximal effect.
SMILES,HP1b chromo inh,JMJD2A Tudor,Sfp inh,G9a inh,BAZ2B inh
Nc1nonc1-c1nc2ccccc2n1CC(=O)Nc1ccccc1,14%,-2%,6%,6%[12.7 µM],-2%
CCS(=O)(=O)N1CCc2cc(C(=O)Nc3cc([N+](=O)[O-])ccc3C)ccc21,4%,?,nt,?,?
Nc1cc2c(cc1[N+](=O)[O-])-c1ccccc1C2=NO,?,28µM*,nt,nt,nt
COc1ccc(/C=N/n2cnn(Cc3ccccc3Cl)c2=S)cc1OC,?,-26%,?,40µM*,-28%
O=c1[nH]c(/C=C/c2ccc3c(c2)OCO3)c([N+](=O)[O-])c(=O)[nH]1,nt,nt,14%,?,-4%
O=c1cc(-c2ccccc2)[nH]n1-c1nc2ccccc2[nH]1,20%,56µM*,5%,-53%,28µM*
CC(C)NC(=S)NN=C1c2ccccc2-c2ccccc21,-23%,-12%,21%,16%,-37%
COC(=O)c1ccc(NC(=O)CN2C(=O)CNC2=O)cc1,39%,0%,14%,13µM*,2%
CCOC(=O)c1c(C)[nH]c(C)c1C(=O)COC(=O)c1ccccc1O,7%,-21%,9%,50µM*,-34%
COc1ccc(C[C@H](N)C(=O)N[C@H]2[C@@H](O)[C@H](n3cnc4c(N(C)C)ncnc43)O[C@@H]2CO)cc1,-3%,79µM*,nt,?,-6%
Cc1ccccc1-c1cncnc1N1CCNCC1,nt,nt,25%,nt,nt
CC(C)C(=O)OCC(=O)Nc1ccc(N=Nc2ccccc2)cc1,?,35µM*,-5%,45µM*,40µM*
C=CCNC(=O)c1ccccc1NC(=O)C1CCN(S(=O)(=O)c2ccc(SC)cc2)CC1,-3%,-7%,-7%,10%,50µM*
CC(=O)c1ccc(NC(=O)C2=CC(c3ccc(C)cc3)=NS(=O)(=O)N2C)cc1,-13%,?,nt,14µM*,?
CC(=O)NCCc1ccc(O)c(O)c1,nt,nt,nt,2µM*,nt
CC1(C)CC(=O)C(CC2CCCCC2=O)C(=O)C1 (stereo unspecified),36%,-20%,12%,31%[59 µM],1%
COc1ccc(NC2=C(C(C)=O)C(c3ccccc3)C(C(C)=O)C(C)(O)C2)cc1 (stereo unspecified),12%,-25%,23%,?,-25%
COc1ccc(N2CCN(C(=O)c3ccc(N(C)S(=O)(=O)c4ccc(OC)cc4)cc3)CC2)cc1,?,18µM*,-3%,nt,?
Cc1ccccc1-n1ccnc1SCC(=O)NC1CCCC1,32%,-15%,6%,13%,-16%[57.1 µM]
COc1cccc(C(=O)NCC(c2ccc3c(c2)OCO3)N2CCOCC2)c1 (stereo unspecified),56%[57 µM],1%,nt,3%[59 µM],7%
COc1cccc(CN2CCSCC2)c1OC,?,20µM*,-18%,nt,79µM*
O=C(Nc1ccc2c(c1)OCO2)C1CCCN(c2nc3ccccc3s2)C1 (stereo unspecified),-5%,-25%,-7%,3.2µM*,-35%
Cc1ccc(-n2c(SCC(=O)NCc3ccco3)nc3nc4c(cc3c2=O)COC(C)(C)C4)cc1,27%,-29%,25µM*,?,?
C=CCn1c(-c2cccc(S(=O)(=O)N3CCOCC3)c2)n[nH]c1=S,11%,7.1µM*,nt,7.1µM*,4%
Clc1ccc2nc(N3CCNCC3)nc(-c3ccccc3)c2c1,99%,22%,-25%,18%[59 µM],30%
SMILES,HP1b chromo inh,JMJD2A Tudor,Sfp inh,G9a inh,BAZ2B inh
COc1ccc(CNc2cc(-c3cccnc3)ncn2)c(OC)c1,nt,nt,31%,-34%[0.501 µM],nt
COc1cccc(CC(=O)Nc2ccc(F)c(S(=O)(=O)N3CCOCC3)c2)c1,32%[57 µM],-4%,nt,nt,nt
Cc1ccc(C(C(=O)NC(C)(C)C)N(CC2CCCO2)C(=O)Cn2nnc(-c3ccc(C)o3)n2)cc1 (stereo unspecified),-1%,-21%,56µM*,45µM*,-10%
COc1ccc(/C=N/Nc2nc3ccccc3[nH]2)cc1OC,6%,-23%,22µM*,-9%[59 µM],-39%
CCS(=O)(=O)N1CCN(c2cc3c(cc2[N+](=O)[O-])n(C)c(=O)n3C)CC1,-22%,-31%,6%,?,56µM*
CCN1CCN(C(=O)Nc2cccc3ccccc23)CC1,21%,-1%,0%,40µM*,?
O=C(CSc1nc2ccccc2s1)NNC(=S)Nc1ccc(Cl)cc1,-5%,-22%,13%,40µM*,4%
Cc1sc(NC(=O)COc2ccccc2)c(C#N)c1C,?,-22%,22µM*,10µM*,-21%
Cc1cc2n(n1)CCC(=O)N2Cc1ccc(C(=O)Nc2ccc(Br)c(C)c2)cc1,15%,-5%,nt,-33%[59 µM],-12%
CCN(CC)C(=O)C1CCN(C(=O)c2cnn(-c3ccccc3)c2-n2cccc2)CC1,25%,-14%,nt,5%[59 µM],3%
O=C(Cc1ccsc1)N1CCc2c([nH]c3ccccc23)C1c1ccccn1 (stereo unspecified),17%,?,-15%,50µM*,-31%
COc1cccc2c3c(c(C)nc12)CC(CO)O3 (stereo unspecified),nt,nt,28%,nt,nt
COc1cc(-c2nc(-c3ccccc3)c(-c3ccc(Br)cc3)[nH]2)cc(OC)c1O,?,45µM*,nt,10µM*,28µM*
CN1CCN(S(=O)(=O)c2ccc3ccccc3c2)CC1,34%,-20%,0%,-9%,9%

# Bioassay records from PubChem BioAssay.
